Source: PubChem BioAssay AID2551 (National Center for Advancing Translational Sciences (NCATS), 2010)
The campaign covered roughly 310,000 compounds. About 17,000 (5.5%) were called active. Roughly 11% stayed inconclusive and do not appear here. Calls come from the whole dose curve; as a rule, active = well fitted inhibition curve with a large enough effect; inconclusive = small, poorly fitted or top-dose-only effect, or effect the other way; inactive = no such curve, though single readings can be large or run the other way. The list comes from a sample in which actives are over-represented; it also holds similar structures and randomly drawn compounds.

target: Nuclear receptor ROR-gamma (Mus musculus) (UniProt P51450); test: qHTS for inhibitors of ROR gamma transcriptional activity; conditions: Drosophila S2 Gal4-RORgamma UAS-luciferase reporter, 20 h; series mostly up to 53.6 µM; activity change, negative = inhibition: at the top concentration; note: nearly all actives have a fitted effect of over 60% in size
Procedure, shortened: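 Drosophila S2 cells stably expressing Gal4-DBD/mouse RORγ fusion under metallothionein promoter plus UAS-luciferase; compound 1 h, then 700 uM CuSO4 induction for 20 h at ambient temperature; inhibition read as reduced luminescence.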
% is set by controls: 0 for no effect and ±100 for the full control effect; potency is the fitted concentration of half-maximal effect.

Sequence of Nuclear receptor ROR-gamma (Mus musculus) (P51450 whole entry, looked up, the tested form may be a part): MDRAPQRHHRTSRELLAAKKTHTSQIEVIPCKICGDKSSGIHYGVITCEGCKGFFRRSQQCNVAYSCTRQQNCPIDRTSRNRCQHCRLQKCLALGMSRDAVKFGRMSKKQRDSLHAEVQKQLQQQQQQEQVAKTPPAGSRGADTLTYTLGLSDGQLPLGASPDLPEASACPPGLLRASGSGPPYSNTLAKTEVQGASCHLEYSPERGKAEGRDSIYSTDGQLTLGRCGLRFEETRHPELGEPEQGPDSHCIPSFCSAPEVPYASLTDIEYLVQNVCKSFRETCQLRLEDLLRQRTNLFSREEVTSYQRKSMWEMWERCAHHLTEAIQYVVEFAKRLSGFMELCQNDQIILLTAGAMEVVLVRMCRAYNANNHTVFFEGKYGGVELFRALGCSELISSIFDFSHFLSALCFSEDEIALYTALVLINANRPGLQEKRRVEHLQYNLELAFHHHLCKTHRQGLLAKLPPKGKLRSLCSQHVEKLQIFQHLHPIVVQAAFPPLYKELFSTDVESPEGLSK

Compound	activity change, negative = inhibition	Potency
COC(=O)[C@]1(S(=O)(=O)c2ccccc2)C[C@@H]2ON=C(c3ccc(OC)cc3)[C@@H]2C1	2.22% (inactive)	–
CC1CN(C(=S)Nc2ccccc2F)CC(C)O1 (centres undefined)	13% (inactive)	–
Cc1cc(=O)oc2c(C)c(OCC(=O)NCCN3CCOCC3)ccc12	-6.37% (inactive)	–
Cc1c(CN2CC[C@@H](N3CCN(c4ccccn4)CC3)[C@H](O)C2)[nH]c2ccc(F)cc12	10.1% (inactive)	–
O=C(Cc1c(Cl)cccc1Cl)NC1CC1	4.83% (inactive)	–
Cc1cc2nc(C(F)(F)F)cc(-c3cccs3)n2n1	-17.8% (inactive)	–
Cc1ccccc1NC(=S)NC(=O)Cc1ccc(Cl)cc1	–	7.94 µM (active)
O=C(CNC(=O)c1ccc(Br)o1)NCC1CCCO1 (centres undefined)	-16% (inactive)	–
CN(C(=O)COc1ccccc1)c1nnc(-c2ccncc2)s1	-43.6% (inactive)	–
C/C(=N/NC(=S)Nc1ccccc1)c1ccc2c(c1)OCO2	–	1.26 µM (active)
Cn1c(CCNS(=O)(=O)c2ccc(F)cc2)nnc1SCc1cccnc1	-11.7% (inactive)	–
O=C(Nc1ccc(C(=O)NCc2ccccc2Cl)cc1)C1=CSCCO1	37% (inactive)	–
CN(CC1CCCN(CCc2cccc(C(F)(F)F)c2)C1)C(=O)c1ccc2nc[nH]c2c1 (centres undefined)	-10.7% (inactive)	–
COCC(C)n1c(C)cc(C(=O)COc2ccc(C)nc2[N+](=O)[O-])c1C (centres undefined)	–	12.6 µM (active)
C/C(=N/Nc1nc(-c2ccccc2)c(CC(=O)O)s1)c1ccccc1	–	11.2 µM (active)
O=C(Nc1ccccc1Cl)Nc1cccc2cccnc12	19.6% (inactive)	–
COc1cc([N+](=O)[O-])cc([N+](=O)[O-])c1NC(=O)N1CCOCC1	-23.8% (inactive)	–
COCCn1c(SCC(=O)Nc2nc(C)cs2)nnc1C(C)C	2.07% (inactive)	–
c1ccc2[nH]c(-c3nc4ccccc4[nH]3)nc2c1	–	10 µM (active)
CN(C(=O)c1ccno1)c1nnc(-c2cccnc2)s1	7.53% (inactive)	–
O=C(NCc1ccccn1)C1CCN(S(=O)(=O)c2ccc(Br)cc2)CC1	-18.1% (inactive)	–
O=C(N[C@@H](Cc1ccccc1)C(=O)OCc1ccccc1)c1nc[nH]c1C(=O)N[C@@H](Cc1ccccc1)C(=O)OCc1ccccc1	–	10 µM (active)
O=C(NCc1ccco1)C(c1ccncc1)N(C(=O)Cn1nnc2ccccc21)c1ccccc1 (centres undefined)	19.7% (inactive)	–
Cc1ccc(/C([O-])=C(/C(=S)NCc2ccco2)[n+]2ccccc2)cc1[N+](=O)[O-]	-3.72% (inactive)	–
COc1ccc(NC(=O)C/C(C)=N/NC(=O)c2cnccn2)cc1Cl	20.1% (inactive)	–
CCOC(=O)N1CCN(C(=O)C(C)NC(=O)c2ccco2)CC1 (centres undefined)	10.7% (inactive)	–
Nc1nc(CC(=O)CSc2ccc(Cl)cc2)nc(Nc2ccc(F)cc2)n1	–	14.1 µM (active)
CCc1nnc(NC(=O)C2CCCN2S(=O)(=O)c2ccccc2)s1 (centres undefined)	28.2% (inactive)	–
O=C(COC(=O)c1ccc(N2CCCC2=O)cc1)c1ccc(OC(F)F)cc1	44.5% (inactive)	–
